# Records with an inconclusive call do not appear. The source made the active and inactive calls. How the source made its calls, unless noted: active means hit-call score of the fitted dose curve at least 0.9, where 1 is the maximum; inconclusive means response in the unintended direction; inactive means score below 0.9.
# Target: Thyroid hormone receptor alpha (Rattus norvegicus) + Thyroid hormone receptor beta (Rattus norvegicus) (UniProt P18113+P63059)
# Test: TOX21_TR_LUC_GH3_Antagonist_Followup: Tox21 GH3 Thyroid Hormone Receptor Antagonism Luciferase Follow-Up Assay (AID 2283942)
# Summary of the method: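 Rat pituitary GH3 cells with a TRα/TRβ-driven luciferase reporter, 5 h attachment, then 15 concentrations (92 uM to 5nM final) plus 1.0 nM T3 agonist, 24 h at 37C/5% CO2. ONE-Glo luminescence; signal change fitted against DMSO baseline.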
row,Compound,outcome
1,C#CCC(Cc1cnc2nc(N)nc(N)c2n1)c1ccc(C(=O)N[C@@H](CCC(=O)O)C(=O)O)cc1 (stereo partly specified),inactive
2,NC(N)=NCc1cccc(I)c1,inactive
3,Cc1cc(Nc2ccccc2C(=O)O)ccc1Cl,inactive
4,CC(C)=CCC1=C(O)c2ccccc2C(=O)C1=O,inactive

# Target: THRA (gene 7067) (UniProt P10827)
# Test: TOX21_TRA_COA_Agonist_Followup_ratio: Tox21 Thyroid Hormone Receptor alpha Agonism through Coactivator Recruitment Follow-Up Assay, Ratio (AID 2283948; active means hit-call score of the fitted dose curve at least 0.9, where 1 is the maximum; inactive means score below 0.9)
# Excerpt: TOX21_TRa_COA_Agonist_Followup is a secondary assay for specificity for the TOX21_TR_GH3_LUC_Agonist assay. The LanthaScreen TR-FRET TR coactivator assay kits were used to determine TR activity in a cell-free functional assay. A time-resolved fluorescence resonance energy transfer (TR-FRET) signal was indicative of coactivator (SRC-2) recruitment.TOX21_TRA_COA_Agonist_Followup_ratio is assay component calculated in the TOX21_TRA_COA_Agonist_Followup assay. The TR-FRET ratio of acceptor emission (ch2) to donor emission (ch1) is indicative of the resonance energy transfer to the fluorescein tag on the coactivator peptide following recruitment to the receptor.Data from the assay component TOX21_TRA_COA_Agonist_Followup_ratio was analyzed into 1 assay endpoint. This assay endpoint, TOX21_TRA_COA_Agonist_Followup_ratio, was analyzed in the positive analysis fitting direction relative to DMSO as the negative control and baseline of activity. Using a type of inducible reporter, gain-of-signal activity can be used to understand changes in the reporter gene as they relate to the gene THRA. Furthermore, this assay endpoint can be referred to as a primary readout, because this assay has produced multiple assay endpoints and this ratio serves a reporter gene function to understand target activity. To generalize the intended target to other relatable targets, this assay endpoint is annotated to the nuclear receptor intended target family, where the subfamily is non-steroidal.
# Cell Media Required: Growth (90% DMEM/F-12, 10% Fetal Bovine Calf Serum, 100U/ml Penicillin, 100 ug/ml Streptomycin), Assay (10ng/mL sodium selenite, 10 ug/mL humanapo-transferrin, 10 uM ethanolamine, 10 ug/mL insulin, 500 ug/mL bovine serum albumin (BSA))Assay Protocol: 4 uL mixture of the receptor LBDs expressed as glutathione S-transferase (GST) fusion proteins (2.5 nM for TRa and 5.0 nM for TRb) and BSA (0.10%; Sigma-Aldrich) were incubated with 23 nL of control or test compound. A time-resolved fluorescence resonance energy transfer(TR-FRET) signal was indicative of coactivator recruitment using a 2 uL mixture of fluoresce in-labeled SRC-2 peptide (200 nM) and terbium-labeled anti-GST antibody (2nM), which transferred resonance energy to the fluorescein tag on the coactivator peptide following recruitment to the receptor. Fluorescence emission ratios (520:495 nm) were collected by an Envision plate reader (excitation at 340 nm and emissions at 495 and 520 nm), and the measured values were normalized to 0% activity using DMSO-only wells and 100 activity using T3 control wells.
# Sequence of THRA (gene 7067) (P10827 whole entry, looked up): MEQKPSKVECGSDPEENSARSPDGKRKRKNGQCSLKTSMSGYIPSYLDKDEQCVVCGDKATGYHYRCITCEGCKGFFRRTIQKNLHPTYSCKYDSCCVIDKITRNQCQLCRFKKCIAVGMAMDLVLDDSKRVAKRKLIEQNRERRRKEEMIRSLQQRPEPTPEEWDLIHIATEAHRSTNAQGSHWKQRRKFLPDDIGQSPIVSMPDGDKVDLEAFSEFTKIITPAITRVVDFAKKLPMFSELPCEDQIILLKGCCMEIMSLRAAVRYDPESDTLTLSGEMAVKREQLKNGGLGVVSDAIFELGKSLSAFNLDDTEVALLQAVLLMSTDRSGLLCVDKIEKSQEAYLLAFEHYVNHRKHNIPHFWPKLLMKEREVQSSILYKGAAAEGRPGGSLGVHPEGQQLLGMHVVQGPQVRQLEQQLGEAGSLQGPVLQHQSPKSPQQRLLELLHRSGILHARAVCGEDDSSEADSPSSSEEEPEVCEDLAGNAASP
Compound,outcome,AC50
Cc1cc(-n2c(=O)[nH]c(=O)n(C)c2=O)ccc1Oc1ccc(S(=O)(=O)C(F)(F)F)cc1,inactive,–
CC(C)(C)CC(C)(C)c1ccc(O)c(Cc2ccc(Cl)cc2Cl)c1,–,12.1 µM (active)
COc1cc(C)c(/C=C/C(C)=C/C=C/C(C)=C/C(=O)O)c(C)c1C,inactive,–

# Target: THRB (gene 7068) (UniProt P10828)
# Test: TOX21_TRB_BLA_Antagonist_Followup_ratio: Tox21 Thyroid Hormone Receptor beta Antagonism Beta-lactamase (BLA) Follow-Up Assay, Ratio (AID 2283958)
# Summary of the method: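 HEK293T TRb-bla (GAL4 DBD + hTRβ LBD), 2% cs-FBS phenol red-free DMEM, 5 h attach; cpds 11-pt triplicate, 18 h 37C; CCF4-AM 2 h RT; 460/530 ratio vs DMSO; CellTiter-Glo viability same wells.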
# Sequence of THRB (gene 7068) (P10828 whole entry, looked up): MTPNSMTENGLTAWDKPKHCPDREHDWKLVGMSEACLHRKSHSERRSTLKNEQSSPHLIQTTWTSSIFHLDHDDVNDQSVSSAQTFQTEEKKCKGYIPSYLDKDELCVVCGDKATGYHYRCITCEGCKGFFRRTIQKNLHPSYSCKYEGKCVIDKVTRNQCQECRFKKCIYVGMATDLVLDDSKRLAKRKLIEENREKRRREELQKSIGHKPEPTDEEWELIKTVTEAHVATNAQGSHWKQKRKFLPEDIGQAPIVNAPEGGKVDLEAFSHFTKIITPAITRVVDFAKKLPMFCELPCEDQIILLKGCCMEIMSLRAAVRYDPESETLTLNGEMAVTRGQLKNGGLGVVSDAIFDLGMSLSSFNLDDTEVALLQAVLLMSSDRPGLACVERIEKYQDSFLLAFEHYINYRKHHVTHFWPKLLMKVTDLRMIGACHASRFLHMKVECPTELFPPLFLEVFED
Compound,outcome,AC50
C#CCC(Cc1cnc2nc(N)nc(N)c2n1)c1ccc(C(=O)N[C@@H](CCC(=O)O)C(=O)O)cc1 (stereo partly specified),inactive,–
NC(N)=NCc1cccc(I)c1,inactive,–
Cc1cc(Nc2ccccc2C(=O)O)ccc1Cl,–,51.5 µM (active)
CC(C)=CCC1=C(O)c2ccccc2C(=O)C1=O,inactive,–

# Test system: not listed separately
# Test: TOX21_TRB_BLA_Antagonist_Followup_viability: Viability Assessment in the Tox21 Thyroid Hormone Receptor beta Antagonism Beta-lactamase (BLA) Follow-Up Assay (AID 2283961)
# Summary of the method: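 HEK293T cells stably expressing GAL4-DBD/human TRβ-LBD with UAS-bla reporter, 3,000 cells/well in phenol red-free DMEM, 2% charcoal-stripped FBS. Compounds at 11 concentrations in triplicate, 18 h at 37C/5% CO2; viability by CellTiter-Glo luminescence after 30 min at room temperature.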
Compound,AC50,outcome
C#CCC(Cc1cnc2nc(N)nc(N)c2n1)c1ccc(C(=O)N[C@@H](CCC(=O)O)C(=O)O)cc1 (stereo partly specified),0.44 µM (active),–
NC(N)=NCc1cccc(I)c1,–,inactive
Cc1cc(Nc2ccccc2C(=O)O)ccc1Cl,–,inactive
CC(C)=CCC1=C(O)c2ccccc2C(=O)C1=O,–,inactive

# Target: THRB (gene 7068) (UniProt P10828)
# Test: TOX21_TRB_COA_Agonist_Followup_ratio: Tox21 Thyroid Hormone Receptor beta Agonism through Coactivator Recruitment Follow-Up Assay, Ratio (AID 2283963; active means hit-call score of the fitted dose curve at least 0.9, where 1 is the maximum; inactive means score below 0.9)
# Summary of the method: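 Signal is the 520/495 nm emission ratio (excitation 340 nm), scaled between DMSO-only wells as 0% and T3 wells as 100%. It reflects fluorescein-labeled SRC-2 peptide recruitment to GST-TRβ ligand-binding domain detected via terbium anti-GST antibody.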
Compound,outcome,AC50
Cc1cc(-n2c(=O)[nH]c(=O)n(C)c2=O)ccc1Oc1ccc(S(=O)(=O)C(F)(F)F)cc1,inactive,–
CC(C)(C)CC(C)(C)c1ccc(O)c(Cc2ccc(Cl)cc2Cl)c1,–,12.2 µM (active)
COc1cc(C)c(/C=C/C(C)=C/C=C/C(C)=C/C(=O)O)c(C)c1C,inactive,–

# Target: THRB (gene 7068) (UniProt P10828)
# Test: TOX21_TRB_COA_Antagonist_Followup_ratio: Tox21 Thyroid Hormone Receptor beta Antagonism through Coactivator Recruitment Follow-Up Assay, Ratio (AID 2283967)
# Summary of the method: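 Cell-free TR-FRET coactivator recruitment with GST-tagged TRβ LBD (5.0 nM) and fluorescein-labeled SRC-2 peptide (200 nM) detected by terbium anti-GST antibody (2 nM). The 520:495 nm emission ratio was normalized to DMSO (0%) and T3 (100%).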
Compound,outcome,AC50
C#CCC(Cc1cnc2nc(N)nc(N)c2n1)c1ccc(C(=O)N[C@@H](CCC(=O)O)C(=O)O)cc1 (stereo partly specified),inactive,–
NC(N)=NCc1cccc(I)c1,inactive,–
Cc1cc(Nc2ccccc2C(=O)O)ccc1Cl,inactive,–
CC(C)=CCC1=C(O)c2ccccc2C(=O)C1=O,–,31.3 µM (active)

# Target: Retinoic acid receptor RXR-alpha (Homo sapiens) (UniProt P19793)
# Test: TOX21_TR_RXR_BLA_Agonist_Followup_ratio: Tox21 Thyroid Hormone Receptor beta Retinoid X Receptor alpha (RXRa) Agonism Beta-lactamase (BLA) Follow-Up Assay, Ratio (AID 2283968)
# Summary of the method: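 HEK293T RXRa-bla, qHTS; cpd 11-pt conc. in triplicate, 16 h 37C/5% CO2; CCF4-AM 2 h RT; ratio 460:530 nm; agonist direction vs DMSO; 9-cis retinoic acid as positive control.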
# Sequence of Retinoic acid receptor RXR-alpha (Homo sapiens) (P19793 whole entry, looked up): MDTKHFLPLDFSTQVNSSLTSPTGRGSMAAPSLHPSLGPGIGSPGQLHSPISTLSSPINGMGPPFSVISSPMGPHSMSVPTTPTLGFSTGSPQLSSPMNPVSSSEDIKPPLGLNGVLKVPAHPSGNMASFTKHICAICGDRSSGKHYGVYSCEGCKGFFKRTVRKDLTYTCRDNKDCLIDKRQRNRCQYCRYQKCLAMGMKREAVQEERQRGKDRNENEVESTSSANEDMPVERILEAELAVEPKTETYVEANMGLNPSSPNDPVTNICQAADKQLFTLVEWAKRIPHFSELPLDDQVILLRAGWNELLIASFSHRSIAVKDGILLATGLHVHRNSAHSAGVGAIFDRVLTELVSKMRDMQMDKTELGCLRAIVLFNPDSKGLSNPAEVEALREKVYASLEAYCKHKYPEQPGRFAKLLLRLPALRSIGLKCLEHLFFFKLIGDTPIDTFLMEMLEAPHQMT
Compound,outcome,AC50
Cc1cc(-n2c(=O)[nH]c(=O)n(C)c2=O)ccc1Oc1ccc(S(=O)(=O)C(F)(F)F)cc1,inactive,–
CC(C)(C)CC(C)(C)c1ccc(O)c(Cc2ccc(Cl)cc2Cl)c1,inactive,–
COc1cc(C)c(/C=C/C(C)=C/C=C/C(C)=C/C(=O)O)c(C)c1C,–,0.593 µM (active)

# Test system: not listed separately
# Test: TOX21_TR_RXR_BLA_Agonist_Followup_viability: Viability Assessment in the Tox21 Thyroid Hormone Receptor beta Retinoid X Receptor alpha (RXRa) Agonism Beta-lactamase (BLA) Follow-Up Assay (AID 2283970)
# Summary of the method: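 Cells: HEK293T RXRa-UAS-bla, 2,500/well; medium phenol red-free DMEM + 2% charcoal-stripped FBS; 16h, 37C/5% CO2; qHTS concentration series. Read: CellTiter-Glo luminescence (ATP); bidirectional fit, DMSO = baseline.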
row,Compound,outcome
1,Cc1cc(-n2c(=O)[nH]c(=O)n(C)c2=O)ccc1Oc1ccc(S(=O)(=O)C(F)(F)F)cc1,inactive
2,CC(C)(C)CC(C)(C)c1ccc(O)c(Cc2ccc(Cl)cc2Cl)c1,inactive
3,COc1cc(C)c(/C=C/C(C)=C/C=C/C(C)=C/C(=O)O)c(C)c1C,inactive

# Target: Retinoic acid receptor RXR-alpha (Homo sapiens) (UniProt P19793)
# Test: TOX21_TR_RXR_BLA_Antagonist_Followup_ratio: Tox21 Thyroid Hormone Receptor beta Retinoid X Receptor alpha (RXRa) Antagonism Beta-lactamase (BLA) Follow-Up Assay, Ratio (AID 2283972)
# Summary of the method: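 RXRa-UAS-bla HEK293T cells in phenol red-free DMEM with 2% charcoal-stripped FBS; compounds at 11 concentrations in triplicate, 16 h at 37C. LiveBLAzer FRET-B/CCF4-AM substrate 2 h at room temperature; read as 460:530 nm ratio versus DMSO.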
Compound,AC50,outcome
C#CCC(Cc1cnc2nc(N)nc(N)c2n1)c1ccc(C(=O)N[C@@H](CCC(=O)O)C(=O)O)cc1 (stereo partly specified),0.448 µM (active),–
NC(N)=NCc1cccc(I)c1,–,inactive
Cc1cc(Nc2ccccc2C(=O)O)ccc1Cl,–,inactive
CC(C)=CCC1=C(O)c2ccccc2C(=O)C1=O,–,inactive

# Test system: not listed separately
# Test: TOX21_TR_RXR_BLA_Antagonist_Followup_viability: Viability Assessment in the Tox21 Thyroid Hormone Receptor beta Retinoid X Receptor alpha (RXRa) Antagonism Beta-lactamase (BLA) Follow-Up Assay (AID 2283979)
# Summary of the method: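 RXRa-UAS-bla HEK293T cells seeded 2,500/well in phenol red-free DMEM with 2% charcoal-stripped FBS, attached 5 h, then exposed to compounds at 11 concentrations in triplicate for 16 h at 37C/5% CO2. Viability read by CellTiter-Glo ATP luminescence; bidirectional fit versus DMSO.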
Compound,AC50,outcome
C#CCC(Cc1cnc2nc(N)nc(N)c2n1)c1ccc(C(=O)N[C@@H](CCC(=O)O)C(=O)O)cc1 (stereo partly specified),0.542 µM (active),–
NC(N)=NCc1cccc(I)c1,–,inactive
Cc1cc(Nc2ccccc2C(=O)O)ccc1Cl,–,inactive
CC(C)=CCC1=C(O)c2ccccc2C(=O)C1=O,–,inactive
